PubChem BioAssay AID368 (University of Pittsburgh Molecular Library Screening Center, 2006)
Out of some 65,000 compounds screened, about 85 (0.1%) were called active. No stated cut-off is given here; in the data, active means inhibition above about 50%; inactive means the rest. Only a selection was taken, and actives are over-represented in it overall.

molecular target: M-phase inducer phosphatase 2 (Homo sapiens) (UniProt P30305); experiment: inhibitors of Cdc25B phosphatase catalytic domain, primary screen, biochemical, OMFP fluorescence (AID 368); conditions: recombinant Cdc25B, OMFP fluorescence Ex485/Em525; active compounds read high;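 compounds tested at 10 µM final in the well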
Sequence (P30305 whole entry, looked up, the tested form may be a part): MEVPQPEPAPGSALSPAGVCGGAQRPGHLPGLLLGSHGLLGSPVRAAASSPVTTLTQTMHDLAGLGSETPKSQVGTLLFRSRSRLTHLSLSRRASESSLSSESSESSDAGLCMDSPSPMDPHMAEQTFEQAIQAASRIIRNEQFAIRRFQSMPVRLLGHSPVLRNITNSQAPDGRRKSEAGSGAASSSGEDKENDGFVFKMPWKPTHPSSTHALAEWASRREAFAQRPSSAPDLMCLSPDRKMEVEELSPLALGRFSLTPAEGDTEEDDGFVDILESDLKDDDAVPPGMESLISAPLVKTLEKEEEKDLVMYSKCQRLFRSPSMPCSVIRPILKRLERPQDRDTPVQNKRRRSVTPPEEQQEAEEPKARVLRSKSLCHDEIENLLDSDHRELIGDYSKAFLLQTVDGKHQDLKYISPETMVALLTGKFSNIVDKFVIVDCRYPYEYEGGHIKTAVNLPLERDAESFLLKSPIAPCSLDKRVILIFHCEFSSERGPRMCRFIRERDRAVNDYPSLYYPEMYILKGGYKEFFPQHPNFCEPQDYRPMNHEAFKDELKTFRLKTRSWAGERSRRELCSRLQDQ

inhibition, inactive:
Nc1ccc(SCCN2C(=O)c3ccccc3C2=O)cc1 3.47%
Cc1ccc(NC(=O)CN2CCC3(O)CCCCC3C2c2ccc3c(c2)OCO3)c(C)c1 (centres undefined) 5.36%
CCOC(=O)N1CCC(NC(=O)CN2C(=O)COc3ccc(C(C)(C)C)cc32)CC1 -4.53%
O=c1c(F)cn(C2CCCO2)c(=O)n1Cc1ccccc1Cl (centres undefined) 1.39%
O=C(NC1(C(F)(F)F)N=C2SCCN2C1=O)c1ccco1 (centres undefined) 0.794%
CC1OC2C(OC1C)N(S(C)(=O)=O)CCN2S(C)(=O)=O (centres undefined) -4.42%
CCN(CCCCOC(=O)c1ccc(OC)c(OC)c1)C(C)Cc1ccc(OC)cc1 (centres undefined) -19.9%
CC(=O)Nc1ccn(Cc2c(F)cccc2Cl)n1 -13%
C=CCNC(=O)C1CC=CCC1C(=O)O (centres undefined) -12.3%
CC(=O)OCc1cc2cc(C)ccc2[nH]c1=O 8.17%
CC(C)(C)Oc1ncc(Br)c(OC(C)(C)C)n1 -14.4%
Cc1noc(/C=C/N(C)C)c1S(=O)(=O)N1CCCC(C(=O)NCc2ccco2)C1 (centres undefined) -8.56%
CC(=O)c1cc2c(cc1N)OCO2 5.42%
COc1ccc(S(=O)(=O)N(CCCN2CCCC2=O)Cc2cc3c(C)ccc(C)c3[nH]c2=O)cc1 4.58%
COC(=O)c1ccc(NC(=O)CSc2nnc(CNc3ccc(OC)cc3)n2C)cc1 -15.2%
Cc1cc(NS(=O)(=O)c2ccccc2)no1 -0.238%
CCOC(=O)C(CC)Sc1ncnc2c1nnn2-c1ccc(F)cc1 (centres undefined) -12.7%
O=C(N1CCOCC1)N(Cc1ccccc1)c1ccccn1 -13.1%
Cc1ccc2c(CSc3nncs3)cc(=O)oc2c1 -6.44%
CCc1c(C)n([O-])c2c([n+]1=O)CCCCC2 -6.36%
CC(=O)c1c(C)c[nH]c1C -2.46%
COCCN1C(=O)c2oc3c(C)cc(C)cc3c(=O)c2C1c1cccc(O)c1 (centres undefined) -0.703%
Cc1ccc(C(c2nnnn2CS(=O)(=O)c2ccc(C)cc2)N2CCC(C(N)=O)CC2)cc1 (centres undefined) -6.28%
O=C1NC(Nc2nc3ccccc3s2)(C(F)(F)F)C(=O)N1C1CCCCC1 (centres undefined) -0.883%
COCCNC(=O)CSc1nc2c(n1-c1ccccc1)CCCC2 -0.327%
Cc1ccc(CNC(=O)CN2CCN(Cc3ccc(Cl)cc3)C2=O)cc1 1.98%
CCOC(=O)c1sc2nc(CSCC(=O)OCc3ccc(C(=O)OC)o3)[nH]c(=O)c2c1C -1.69%
CCOC(=O)c1[nH]c2c(c1C)C(=O)CC(c1ccc(N(C)C)cc1)C2 (centres undefined) -8.71%
COC(=O)c1c(NC(=O)c2cccs2)sc2c1CCCC2 -11.6%
O=S(=O)(c1ccc2ccccc2c1)N1CCN(S(=O)(=O)N2CCOCC2)CC1 -4.37%
CC(C)Oc1ccc(C(=O)Nc2cc(=O)n(C)c(=O)n2C)cc1 -9.38%
O=C(C1=C(O)C(=O)N(Cc2ccccc2)C1c1cccnc1)c1ccco1 (centres undefined) -7.28%
CN1C(=O)c2ccc(NC(=O)c3c(F)c(F)c(F)c(F)c3F)cc2C1=O 2.43%
C=CCNC(=O)CSc1nc2sc(C)c(C)c2c(=O)[nH]1 -5.03%
O=C(COc1cccc(-n2cnnn2)c1)NCCC1=CCCCC1 -1.12%
COc1ccccc1NC(=O)CSc1nnc(Cn2nnc(-c3ccccc3)n2)n1-c1ccccc1 -10.9%
COc1ccc(C(=O)NCCc2ccc(S(N)(=O)=O)cc2)cc1OC -4.01%
O=C(Nc1nc2cc3c(cc2s1)OCCO3)c1cccc(S(=O)(=O)N2CCOCC2)c1 -3.84%
C=CCn1c(SCC(=O)NC23CC4CC(CC(C4)C2)C3)nc(O)cc1=O 2.29%
C/C(=C(\C#N)C(=O)NCCCN1CCOCC1)N(C)C -7.37%
Cc1nc2c(-c3ccccc3)c(C)[nH]n2c(=O)c1Cl -4.09%
O=C(O)c1cscn1 5.38%
CNC(=O)c1nnn(-c2ccccc2)c1C(=O)NC 0.211%
O=c1c2ccccc2oc2nc3n(c(=O)c12)CCCS3 -1.25%
Cc1ncc(CC(=O)n2cc(C(=O)c3cc(Cl)ccc3O)cn2)s1 -7.5%
Cc1ccc(C)c(N(CC(=O)NCc2ccco2)C(=O)CCC(=O)Nc2ccccn2)c1 0.139%
CC1=C(C)CC2C(=O)N(c3cccc4ccccc34)C(=O)C2C1 (centres undefined) -7.9%
COc1ccc(C(=O)c2oc3ccc(Br)cc3c2NC(C)=O)cc1 1.8%
NC(=O)C1CC=CCC1C(=O)OCC(Cl)=C(Cl)Cl (centres undefined) -7.55%
